Source: PubChem BioAssay (NCATS)
Records with an inconclusive call do not appear. Where a call stands in place of a potency, no number is given. A number with no mark means an inactive call. The source made the active and inactive calls. Unless noted, calls come from the whole dose curve.

Tests used:
[1] = qHTS to identify inhibitors of the type 1 interferon - major histocompatibility complex class I in skeletal muscle: primary screen against the NCATS Pharmaceutical Collection (AID 1347407; active = well fitted curve in the direction sought with a large enough effect; an effect the other way counts as inactive or inconclusive;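 note: luminescence of HiBiT knocked into endogenous HLA-B as interferon-induced MHC class I level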)
Procedure, shortened: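 HLA-B HiBiT myoblasts, dexamethasone-free growth medium + 4 ng/ml IFN-b; compounds pinned 1 h after seeding, […] from 46 uM; 24 h, 37 C, 5% CO2; lytic HiBiT detection, 10 min RT, luminescence.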

[2] = target: Protein phosphatase 1D (Homo sapiens) (UniProt O15297); assay: RapidFire Mass Spectrometry qHTS Assay for Modulators of WT P53-Induced Phosphatase 1 (WIP1) (AID 1347424; active = well fitted curve in the direction sought with a large enough effect; an effect the other way counts as inactive or inconclusive;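 note: amount of dephosphorylated VEPPL-S-QETFS peptide product formed by WIP1; series mostly up to about 63 µM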)
Sequence of Protein phosphatase 1D (Homo sapiens) (O15297 whole entry, looked up): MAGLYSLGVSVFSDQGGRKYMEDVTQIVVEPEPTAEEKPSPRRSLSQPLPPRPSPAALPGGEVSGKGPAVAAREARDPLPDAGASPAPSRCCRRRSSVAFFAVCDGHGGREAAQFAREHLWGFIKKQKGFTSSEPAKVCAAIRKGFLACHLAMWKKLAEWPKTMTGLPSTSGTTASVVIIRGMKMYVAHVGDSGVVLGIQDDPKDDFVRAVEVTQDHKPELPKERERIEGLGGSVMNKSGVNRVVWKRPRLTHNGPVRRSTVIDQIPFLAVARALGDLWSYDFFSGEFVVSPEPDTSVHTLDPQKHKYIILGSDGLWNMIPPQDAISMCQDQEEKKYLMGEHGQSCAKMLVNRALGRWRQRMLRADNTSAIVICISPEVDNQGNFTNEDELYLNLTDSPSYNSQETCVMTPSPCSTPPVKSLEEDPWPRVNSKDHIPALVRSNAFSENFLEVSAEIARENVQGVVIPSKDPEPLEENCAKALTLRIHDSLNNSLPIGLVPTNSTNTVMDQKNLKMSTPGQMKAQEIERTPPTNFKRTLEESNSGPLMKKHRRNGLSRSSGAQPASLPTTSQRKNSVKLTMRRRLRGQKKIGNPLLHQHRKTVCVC
Procedure, shortened: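 10 nM WIP1 preincubated with compounds 1 hr at room temperature in pH 7.5 Tris buffer with 30 mM MgCl2, 1 mM TCEP; 2 uM VEPPL-pS-QETFS phosphopeptide for 5 min, formic acid quench; dephosphorylated product quantified by RapidFire MS against labelled standard.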

[3] = target: Protein phosphatase 1D (Homo sapiens) (UniProt O15297); assay: Rhodamine-PBP qHTS Assay for Modulators of WT P53-Induced Phosphatase 1 (WIP1) (AID 1347425; active = well fitted curve in the direction sought with a large enough effect; an effect the other way counts as inactive or inconclusive)
Procedure, shortened: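 Steps: enzyme with Rh-PBP sensor and compounds, room-temperature incubation of 1 hr, baseline read, addition of VEPPL-pS-QETFS (10 uM final), kinetic fluorescence reads at 525/598 nm. Activity equals final minus baseline signal.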

[4] = Primary qHTS for inhibitors of La Crosse Virus (LACV) - induced cell death in SH-SY5Y cells (AID 1508616; active = well fitted curve in the direction sought with a large enough effect; an effect the other way counts as inactive or inconclusive;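 note: top concentration of the series differs between compounds; higher means more rescue of cells from virus-induced death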)
Procedure, shortened: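 Protection against LACV-induced cell death is scored in SH-SY5Y cells exposed to compounds and virus (0.01 MOI) for 6 days. Data normalized to virus-infected DMSO wells and virus-free DMSO wells.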

[5] = target: Calcium and integrin-binding protein 1 (Homo sapiens) (UniProt Q99828); assay: Primary qHTS for Identification of Calcium Integrin Binding Protein 1 (CIB1) Competitor (AID 1508620; active = well fitted curve in the direction sought with a large enough effect; an effect the other way counts as inactive or inconclusive;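 note: GST tagged CIB1 binding a fluorescein labelled alphaIIb integrin peptide tracer; top concentration of the series differs between compounds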)
Sequence of Calcium and integrin-binding protein 1 (Homo sapiens) (Q99828 whole entry, looked up): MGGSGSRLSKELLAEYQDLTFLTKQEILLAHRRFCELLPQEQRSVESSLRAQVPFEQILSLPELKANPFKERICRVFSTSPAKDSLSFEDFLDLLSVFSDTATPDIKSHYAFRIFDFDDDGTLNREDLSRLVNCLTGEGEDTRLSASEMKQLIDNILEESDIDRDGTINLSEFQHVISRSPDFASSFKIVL
Procedure, shortened: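 Fluorescence polarization competition: GST-tagged CIB1 (1 uM final) preincubated with compound 15 min at room temperature, then FITC-labelled alphaIIb peptide (100 nM final) added. After 15 min at room temperature, polarization read at Ex 480/Em 540.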

[6] = Primary qHTS for Huh7 cytotoxicity: counterscreen for inhibitors of MERS-S pseudotyped particle cell entry (AID 1479147)
[7] = Primary qHTS for inhibitors of MERS-S pseudo-typed particle cell entry (AID 1479149); note: nearly all actives have a fitted effect of over 60% in size; for activity change, negative = inhibition: series mostly up to about 57 µM
[8] = Primary qHTS for Vero E6 cytotoxicity: counterscreen for inhibitors of SARS-S pseudo-typed particle cell entry (AID 1479150)
[9] = qHTS to identify inhibitors of the type 1 interferon - major histocompatibility complex class I in skeletal muscle: primary screen against the NCATS Mechanism Interrogation Plate v5.0 (MIPE) Libary (AID 1347411; active = well fitted curve in the direction sought with a large enough effect; an effect the other way counts as inactive or inconclusive; note: nearly all actives have a fitted effect of over 65% in size)
Procedure, shortened: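 Luminescence from HiBiT-tagged endogenous HLA-B*08:01 served as the MHC class I read-out. CRISPR-engineered C25cl48 human myoblasts received 4.0 ng/ml IFN-beta plus compound for 24 hrs, with an 11-point, 1:3 series topping at 46 uM final.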

[10] = Primary qHTS for inhibitors of SARS-S pseudo-typed particle cell entry (AID 1479145); note: nearly all actives have a fitted effect of over 45% in size; for activity change, negative = inhibition: series mostly up to about 57 µM
[11] = target: Calcium and integrin-binding protein 1 (Homo sapiens) (UniProt Q99828); assay: Confirmatory qHTS for Identification of Calcium Integrin Binding Protein 1 (CIB1) Competitor (AID 1508617; active = well fitted curve in the direction sought with a large enough effect; an effect the other way counts as inactive or inconclusive; note: nearly all actives have a fitted effect of over 65% in size; note: potency is the fitted concentration of half-maximal effect)
Procedure, shortened: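 Binding competition between test compounds and fluorescent alphaIIb peptide for 1 uM CIB1-GST is monitored by FP at 480/540 nm. Final compound range is up to 114 uM; unlabeled peptide serves as reference competitor.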

## CC(C)c1c(CN(C)C(C)Cc2ccccc2)n(C)n(-c2ccccc2)c1=O (stereo not drawn)
[1]
  Potency: inactive
[2]
  Potency: inactive
[3]
  outcome: inactive
[4]
  outcome: inactive
[5]
  Potency: inactive

## CCN(CCO)CCn1c(Cc2ccccc2)nc2c1c(=O)n(C)c(=O)n2C
[1]
  Potency: inactive
[2]
  Potency: inactive
[3]
  outcome: inactive
[4]
  outcome: inactive

## CC1(C)C(C=C(Cl)Cl)C1C(=O)OC(C#N)c1cccc(Oc2ccccc2)c1 (stereo not drawn)
[1]
  Potency: inactive
[2]
  Potency: inactive
[3]
  outcome: inactive
[4]
  outcome: inactive

## COc1cccc(C(=O)CCN[C@@H](C)[C@H](O)c2ccccc2)c1
[1]
  Potency: inactive
[2]
  Potency: inactive
[3]
  outcome: inactive
[6]
  Potency: inactive
[7]
  Potency: inactive
[8]
  Potency: inactive
[4]
  outcome: inactive

## C[C@]12CCC(=O)C=C1CC[C@@H]1[C@@H]2CC[C@@]2(C)[C@H]1CC[C@]2(C)O
[1]
  Potency: inactive
[2]
  Potency: inactive
[3]
  outcome: inactive
[4]
  outcome: inactive

## CN1C(=O)NC(=O)C(C)(C2=CCCCC2)C1=O (stereo not drawn)
[1]
  Potency: inactive
[2]
  Potency: inactive
[3]
  outcome: inactive
[6]
  Potency: inactive
[7]
  Potency: inactive
[8]
  Potency: inactive
[4]
  outcome: inactive

## CCCCCCC(=O)CCCCCC/C=C/C[C@@H](O)[C@H](O)[C@@](N)(CO)C(=O)O
[1]
  Potency: inactive
[2]
  Potency: inactive
[3]
  outcome: inactive
[4]
  outcome: inactive

## CC(=O)OCC1=C(C(=O)O)N2C(=O)[C@@H](N)[C@H]2SC1
[1]
  Potency: inactive
[2]
  Potency: inactive
[3]
  outcome: inactive
[4]
  outcome: inactive
[5]
  Potency: inactive

## CC(=O)C1CCOC1=O (stereo not drawn)
[1]
  Potency: inactive
[2]
  Potency: inactive
[3]
  outcome: inactive
[4]
  outcome: inactive

## COc1ccc2c3c1O[C@H]1[C@H](O)CC[C@H]4[C@@H](C2)N(C)CC[C@@]341
[1]
  Potency: inactive
[2]
  Potency: inactive
[3]
  outcome: inactive
[4]
  outcome: inactive
[5]
  Potency: inactive

## CCN[C@@H](C)Cc1cccc(C(F)(F)F)c1
[1]
  Potency: inactive
[2]
  Potency: inactive
[3]
  outcome: inactive
[4]
  outcome: inactive
[5]
  Potency: inactive

## CC(C)C[C@H](CN)CC(=O)O
[9]
  Potency: inactive

## C[C@]12CC[C@@H]3c4ccc(OC(=O)N(CCCl)CCCl)cc4CC[C@H]3[C@@H]1CC[C@@H]2OP(=O)(O)O
[9]
  Potency: inactive

## COP(=S)(OC)Oc1cc(Cl)c(Cl)cc1Cl
[10]
  Potency: inactive

## O=C1OC(c2ccc(O)c(S(=O)(=O)O)c2)(c2ccc(O)c(S(=O)(=O)O)c2)c2c(Br)c(Br)c(Br)c(Br)c21
[10]
  Potency: inactive
[11]
  Potency: inactive

## CCOC(=O)CC(SP(=S)(OC)OC)C(=O)OCC (stereo not drawn)
[11]
  Potency: 100 µM (active)

## CN1CC[C@]23c4c5ccc(O)c4O[C@H]2[C@@H](O)C=C[C@H]3[C@H]1C5
[5]
  Potency: inactive

## C[C@]12CC[C@H]3[C@@H](CCC4=CC(=O)CC[C@@H]43)[C@@H]1CC[C@@H]2OC(=O)CCc1ccco1
[5]
  Potency: inactive

## C[C@](N)(Cc1ccc(O)cc1)C(=O)O
[10]
  activity change, negative = inhibition: -0.396% [at 5.34 µM]
[6]
  outcome: inactive [at 5.34 µM]
[7]
  outcome: inactive [at 5.34 µM]
[8]
  activity change, negative = cytotoxicity: -24.5% [at 5.34 µM]

## NC(N)=Nc1nc(CSCC/C(N)=N/S(N)(=O)=O)cs1
[10]
  Potency: inactive
[6]
  Potency: inactive
[7]
  Potency: inactive
[8]
  Potency: inactive

## CCC[C@@H]1C[C@@H](C(=O)N[C@@H]([C@H]2O[C@H](SC)[C@H](O)[C@@H](O)[C@H]2O)[C@@H](C)O)N(C)C1
[10]
  Potency: inactive
[6]
  Potency: inactive
[7]
  Potency: inactive
[8]
  Potency: inactive

## CN[C@@H]1CCc2[nH]c3ccc(C(N)=O)cc3c2C1
[10]
  Potency: inactive
[6]
  Potency: inactive
[7]
  Potency: inactive
[8]
  Potency: inactive

## Nc1nc(-c2ccccc2)c(Br)c(=O)[nH]1
[10]
  Potency: inactive
[6]
  Potency: inactive
[7]
  Potency: inactive
[8]
  Potency: inactive

## CCCN1CCCC[C@H]1C(=O)Nc1c(C)cccc1C
[10]
  Potency: inactive
[6]
  Potency: inactive
[7]
  Potency: inactive
[8]
  Potency: inactive

## Cc1cc2c(cc1CC(=O)c1sccc1S(=O)(=O)Nc1onc(C)c1Cl)OCO2
[10]
  Potency: inactive
[6]
  Potency: inactive
[7]
  Potency: inactive
[8]
  Potency: inactive

## CN1C(C(=O)Nc2ccccn2)=C(O)c2ccccc2S1(=O)=O
[10]
  Potency: inactive
[6]
  Potency: inactive
[7]
  Potency: inactive
[8]
  Potency: inactive

## CC[N+](C)(CC)CCOC(=O)C1c2ccccc2Oc2ccccc21
[10]
  Potency: inactive
[6]
  Potency: inactive
[7]
  Potency: inactive
[8]
  Potency: inactive

## CN[C@@H]1[C@@H](O)[C@@H](O[C@@H]2[C@H](O)[C@H](O[C@H]3OC(CN)=CC[C@H]3N)[C@@H](N)C[C@H]2N)OCC1(C)O (stereo partly drawn)
[10]
  Potency: inactive
[6]
  Potency: inactive
[7]
  Potency: inactive
[8]
  Potency: inactive

## CCCCCCCC/C=C/C(=O)O
[10]
  Potency: inactive
[6]
  Potency: inactive
[7]
  Potency: inactive
[8]
  Potency: inactive

## Cc1cc(C)nc(NS(=O)(=O)c2ccc(N)cc2)n1
[10]
  Potency: inactive
[6]
  Potency: inactive
[7]
  Potency: inactive
[8]
  Potency: inactive

## CC(C(=O)O)c1ccc(/C=C2\CCCCC2=O)cc1 (stereo not drawn)
[10]
  Potency: inactive
[6]
  Potency: inactive
[7]
  Potency: inactive
[8]
  Potency: inactive

## NCCNCCNCCNCCN
[10]
  outcome: inactive [at 11.4 µM]
[6]
  outcome: inactive [at 11.4 µM]
[7]
  outcome: inactive [at 11.4 µM]
[8]
  activity change, negative = cytotoxicity: 1.23% [at 11.4 µM]
